# USP10 inh: inhibitors of human USP10 deubiquitinase; purified USP10, Ub-rhodamine fluorescence, 60 min; inhibition, % at 20 µM; actives 1.1% (n = 47,000)
# USP7 inh: inhibitors of human USP7 deubiquitinase | actives 0.3% (n = 47,000) | inhibition, % at 20 µM | purified USP7, Ub-rhodamine cleavage fluorescence
# USP8 block: inhibitors of human USP8 deubiquitinase. purified USP8, Ub-rhodamine cleavage fluorescence, 30 min. actives 4.2% (n = 47,000). inhibition, % at 20 µM. Ubiquitin carboxyl-terminal hydrolase 8 (Homo sapiens), P40818
# UCHL1 block: inhibitors of human UCHL1 deubiquitinase | Ubiquitin carboxyl-terminal hydrolase isozyme L1 (Homo sapiens), P09936 | purified UCHL1, Ub-rhodamine cleavage fluorescence | inhibition, % at 20 µM | actives 0.2% (n = 47,000) | AID 1645859, 2021
# Starred values were filed as active, the others as inactive. A selection: hits, their analogues and other compounds. The true share with any hit is near 5%. Rule as the data show it: active = inhibition above about 30%; inactive = the rest.
SMILES,USP10 inh,USP7 inh,USP8 block,UCHL1 block
O=C1CCc2cc(S(=O)(=O)Nc3ccccc3C(=O)Nc3ccccc3)ccc2N1,3,8,-5,5
Cn1c(CCN2CCOCC2)nc2cc(NC(=O)C3CCCCC3)ccc21,3,4,22,0
COc1ccc(C2C3=C(CC(C)(C)CC3=O)Nc3ccccc3N2C(=O)c2ccccc2)cc1 (centres undefined),-6,-1,-1,-2
CCC(=O)N1c2ccccc2NC2=C(C(=O)CC(c3ccco3)C2)C1c1ccc(OC)c(OC)c1 (centres undefined),0,1,0,0
COc1ccc(C(=O)[C@@H]2[C@H](C(=O)OC(c3ccccc3)c3ccccc3)N3c4ccccc4C=CC3[C@@]23C(=O)Nc2ccccc23)cc1 (some centres undefined),-7,-19,45*,-1
COc1ccc(Cc2nnc(Nc3ccccc3)[nH]c2=O)cc1,3,4,51*,-1
CCc1ccccc1NC(=O)N1CCCC(CN2CCc3ccccc3C2)C1 (centres undefined),-1,0,11,-1
CCn1nnc2cc(-c3noc(CNC(=O)c4cccs4)n3)ccc21,-5,-2,-234,-5
COc1ccc(-c2nc(C)c(C(=O)NCCc3ccc(S(N)(=O)=O)cc3)s2)cc1,30*,-1,37*,-1
Cc1ccc(-c2noc(Cn3c(=O)[nH]c4cc5c(cc4c3=O)OCO5)n2)cc1,9,2,55*,-1
CCc1ccccc1NC(=O)CCn1c(=O)c2cccn2c2ccccc21,5,-2,37*,1
COc1cc(OC)c2c(C)c(CC(=O)N3CCN(c4ccccc4)CC3)c(=O)oc2c1,0,1,-9,0
Cc1nn(-c2ccc(Cl)cc2)c2[nH]c(=O)c(CNc3ccc4c(c3)OCCO4)cc12,18,30,80*,11
CC(C)CC(NC(=O)c1ccc(Cl)cc1Cl)c1nc2ccccc2[nH]1 (centres undefined),13,-1,89*,14
O=C1CC(C(=O)Nc2ccccc2F)n2ncc(-c3ccccc3)c2N1 (centres undefined),5,-2,23,1
COc1ccc(/C=C/C(=O)Nc2nc3n(n2)C(c2ccccc2)CC(=O)N3)cc1OC (centres undefined),3,11,79*,6
O=C(COc1ccc(Cl)cc1)Nc1ccc(-c2cn3cccnc3n2)cc1,-6,1,53*,-3
CCn1cc(C(=O)NCc2cnc(C3CCCCO3)nc2)cn1 (centres undefined),0,5,22,1
Cc1cc(=O)[nH]c(N2CCN(c3ccc(Cl)cc3)CC2)n1,3,-18,25,1
CCN(CC)C(=O)CSc1nc2ccc(C)cc2cc1C#N,-1,1,-3,4
O=C(Cn1c(SCCOc2ccccc2)nc2ccccc21)NC1CC1,2,-2,-4,-1
COc1ccc(N2CCn3c(SCC(=O)Nc4cc(C)cc(C)c4)nnc32)cc1,4,5,50*,-1
Cc1cc(O)cc2c1C(=O)c1c(O)ccc(O)c1C2=O,-4,-47,-59,-21
CC(=O)Nc1ccc(S(=O)(=O)N2CC[C@H]3COC(=O)N[C@@H]3C2)cc1,1,3,0,3
CC1CCc2c(sc3nc(CCC(=O)NCc4ccc5c(c4)OCO5)[nH]c(=O)c23)C1 (centres undefined),6,-22,45*,-2
SMILES,USP10 inh,USP7 inh,USP8 block,UCHL1 block
COC(=O)c1ccc(C2c3[nH]c4ccccc4c3C[C@H]3C(=O)N(Cc4ccc5c(c4)OCO5)CC(=O)N23)cc1 (some centres undefined),-4,1,10,-3
Cc1nc2ccc(C(=O)N3CCCC3c3nc(C)c4c(n3)N(CC(C)C)C(=O)C4)cc2s1 (centres undefined),-4,0,89*,7
CC(=O)N1c2ccccc2NC2=C(C(=O)CC(c3ccco3)C2)C1c1ccc(Cl)cc1 (centres undefined),-1,-20,43*,-1
Cc1cc(C(Nc2ccccn2)c2ccc(Cl)cc2)c(NC(=O)c2ccco2)s1 (centres undefined),-4,6,35*,1
COc1ccc(NC(=O)C2CCCN(S(=O)(=O)N3CCC(C)CC3)C2)c(OC)c1 (centres undefined),-3,-5,44*,-3
Cn1ccc(-c2cc(C(=O)NCc3ccccn3)c3ccccn23)n1,-3,-7,36*,-7
CCOC(=O)N1CCN(C(=O)c2ccc(NCc3ccccc3Cl)c(S(=O)(=O)Nc3cccc(OC)c3)c2)CC1,25,13,14,7
O=S(=O)(c1ccc(Cl)cc1)N1CCC2(CC1)NCCN=C2NC1CCCC1,-1,4,5,-2
O=C(Nc1ccc2c(c1)OCCO2)c1cccc2nc3ccccc3nc12,1,9,37*,8
Cc1sc(NC(=O)C2(c3ccc(Cl)cc3)CCC2)nc1-c1ccc2c(c1)CCN2C(=O)c1ccccc1F,-5,-1,-14,-4
COc1ccc(S(=O)(=O)N2CCCCCC2)cc1NC(=O)c1cc(F)cc(F)c1,4,11,7,-3

# Source: PubChem
